Experimental findings from PubChem BioAssay (Tox21) are described below.

Unmarked numbers belong to inactive results. Results filed as inconclusive are left out. Calls of active or inactive are those of the source. Unless noted, calls follow the shape of the dose curve; as a rule, active = well fitted curve in the direction sought with a large enough effect in the repeat runs; inconclusive = weak or mixed curves; inactive = no such curve, though single readings can be large; an effect the other way counts as inactive or inconclusive.

Experiment [1] in a line: qHTS assay to identify small molecule agonists of the hypoxia (HIF-1) signaling pathway - cell viability counter screen (AID 1224844; calls by dose curve; also: nearly all actives have a fitted effect of over 50% in size). The essentials: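 In this counter screen, HRE-bla ME-180 cell viability after 17 hrs of compound exposure at 37C was read by CellTiter-Glo luminescence, multiplexed with the beta-lactamase reporter measurement.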
Experiment [2] can be described thus: qHTS assay to identify small molecule agonists of H2AX (AID 1224845; active = well fitted activation curve with a large enough effect in the signal ratio in the repeat runs, not every such curve was filed as active; the % refers to the signal ratio). The essentials:
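Phospho-H2AX Ser139 measured by HTRF (ex 320 nm; em 665 and 620 nm) after 24 hr antibody incubation. Compounds, 15 concentrations, 0.76% DMSO, were applied to CHO-K1 cells for 3hr at 37C before lysis.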
For orientation: In qHTS, concentration-response curves come from the screen itself.

A short description of experiment [3]: qHTS assay to identify small molecule agonists of the hypoxia (HIF-1) signaling pathway (AID 1224846; active = well fitted activation curve with a large enough effect in the signal ratio in the repeat runs, not every such curve was filed as active; the % refers to the signal ratio). The essentials: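 ME-180 HRE-bla reporter cells; compounds in DMSO, 17 h at 37C; read-out beta-lactamase via CCF4-AM FRET.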
A short description of experiment [4]: qHTS assay to identify small molecule agonists of H2AX - cell viability counter screen (AID 1224847; calls by dose curve; also: top concentration of the series differs between compounds; nearly all actives have a fitted effect of over 30% in size). The essentials:
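Wild-type CHO-K1 cells (10% FBS medium) were plated overnight at 37C, exposed to compounds at 15 concentrations for 3 hr at 37C (0.76% DMSO final), and viability was read as CellTiter-Glo luminescence after 30 min at room temperature.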

A short description of experiment [5]: qHTS RealTime-Glo MT Cell Viability Assay in HepG2 cells - 24 hour (AID 1224867). Also: nearly all actives have a fitted effect of over 50% in size. The essentials: (§1)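 Cell number in HepG2 cultures estimated from NanoLuc luminescence generated by metabolic reduction of a prosubstrate by living cells. The homogeneous, nonlytic format allowed repeated reads at 0, 8, 16, 24, 32 and 40 h of compound exposure.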
Experiment [6] can be described thus: qHTS RealTime-Glo MT Cell Viability Assay in HEK293 cells - 32 hour (AID 1224868). Also: top concentration of the series differs between compounds; nearly all actives have a fitted effect of over 50% in size. The procedure, abridged:
(§2)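 Homogeneous bioluminescent viability format in HEK293 cells (600 cells/well). Following 5 h at 37 C/5% CO2, 23 nL compound was pintooled; the signal was measured repeatedly during 40 h incubation.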

Experiment [7] is described as follows: A CellTox Green Cytotoxicity Assay to monitor cytotoxicity in HEK293 cells - 0 hour (AID 1224869). Also: nearly all actives have a fitted effect of over 50% in size. The procedure, abridged: (§3)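 Real-time, in one plate: 600 HEK293 cells/well with dead-cell DNA dye, pinned compound after 5 h, 37 C incubation over 40 h; viable cells give no appreciable fluorescence.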
Experiment [8] can be described thus: qHTS RealTime-Glo MT Cell Viability Assay in HepG2 cells - 40 hour (AID 1224870). Also: nearly all actives have a fitted effect of over 50% in size. The procedure, abridged:
(§4)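 Real-time viability: cells seeded at 600 per well together with NanoLuc and cell-permeant prosubstrate, compounds added after 5 h incubation. Luminescence tracked at 0, 8, 16, 24, 32 and 40 h of exposure.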

Experiment [9] is described as follows: A CellTox Green Cytotoxicity Assay to monitor cytotoxicity in HEK293 cells - 40 hour (AID 1224871). Also: nearly all actives have a fitted effect of over 45% in size. The essentials:
as §3

A short description of experiment [10]: qHTS RealTime-Glo MT Cell Viability Assay in HEK293 cells - 16 hour (AID 1224872). The essentials: as §2
Experiment [11] can be described thus: qHTS RealTime-Glo MT Cell Viability Assay in HEK293 cells - 40 hour (AID 1224874). Also: nearly all actives have a fitted effect of over 50% in size. The following applies: RealTime-Glo luminescence; max response: active compounds read low. The essentials: (§5)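 Kinetic, non-lysing viability readout. Seed HEK293 (600/well) with reagent, incubate 5 h at 37 C/5% CO2, pin 23 nL compound in DMSO, incubate at 37 C, read luminescence at 0, 8, 16, 24, 32, 40 h.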

Experiment [12] in a line: A CellTox Green Cytotoxicity Assay to monitor cytotoxicity in HEK293 cells - 24 hour (AID 1224875). Also: nearly all actives have a fitted effect of over 45% in size. The procedure, abridged:
as §3

Experiment [13] in a line: qHTS RealTime-Glo MT Cell Viability Assay in HepG2 cells - 32 hour (AID 1224877). Also: nearly all actives have a fitted effect of over 55% in size. The procedure, abridged: as §1
A short description of experiment [14]: A CellTox Green Cytotoxicity Assay to monitor cytotoxicity in HepG2 cells - 24 hour (AID 1224878). Also: nearly all actives have a fitted effect of over 45% in size. The procedure, abridged:
(§6)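 Cytotoxicity was tracked as dead-cell DNA fluorescence in HepG2 cells treated with test compounds at 37 C; each time-point value comes from one kinetic series spanning 0, 8, 16, 24, 32 and 40 h.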

Experiment [15] can be described thus: A CellTox Green Cytotoxicity Assay to monitor cytotoxicity in HepG2 cells - 40 hour (AID 1224879). Also: nearly all actives have a fitted effect of over 40% in size. Also: potency is read from the fitted curve at half-maximal effect. The procedure, abridged: as §6
A short description of experiment [16]: qHTS RealTime-Glo MT Cell Viability Assay in HEK293 cells - 0 hour (AID 1224880). Also: top concentration of the series differs between compounds; nearly all actives have a fitted effect of over 45% in size. The essentials:
as §5

A short description of experiment [17]: qHTS RealTime-Glo MT Cell Viability Assay in HepG2 cells - 8 hour (AID 1224873). Also: nearly all actives have a fitted effect of over 55% in size. The procedure, abridged:
as §4

The nature of experiment [18]: A CellTox Green Cytotoxicity Assay to monitor cytotoxicity in HepG2 cells - 16 hour (AID 1224876). Also: nearly all actives have a fitted effect of over 45% in size. The essentials:
as §6

A short description of experiment [19]: qHTS assay to identify small molecule antagonists of the estrogen related receptor (ERR) signaling pathway from Tox21 library (AID 1224848). Also: nearly all actives have a fitted effect of over 50% in size. The procedure, abridged:
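ERR cell line, 2,000 cells/well. 6 h settle, then compound (DMSO) added; 18 h at 37 C; ONE-Glo luminescence after 30 min RT.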

A short description of experiment [20]: qHTS assay to identify small molecule agonists of the estrogen related receptor (ERR) signaling pathway from Tox21 library (AID 1224849; calls by dose curve; also: nearly all actives have a fitted effect of over 15% in size). Particulars: ERR reporter cell line, ONE-Glo luciferase, 18 h; at 92.4 µM (top of the series) unless noted. The procedure, abridged: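 Luciferase activity in ERR pathway reporter cells served as the agonist readout; exposure lasted 18 h at 37 C, with ONE-Glo detection after 30 min at room temperature.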
% is scaled to controls: 0 for no effect and ±100 for the full control effect.

`CC(=O)O[C@@H]1C(=O)O[C@@H]2[C@H]1OC(=O)[C@@H]2OC(C)=O`: the Potency result in [1], in experiment [2], in experiment [4], in [5], in [6] and in [7] was “inactive” throughout. For the same compound, the Potency entry in experiment [8], in experiment [9], in experiment [10], in experiment [12], in experiment [13] and in experiment [14] was “inactive” throughout. The Potency result in experiment [16] was “inactive”. Besides, the compound was called inactive in [3]. The max response in [11] is -24.6%. The Potency in experiment [15] is 26.8 µM (active).
On to `CCOC(=O)CC(=O)c1cc(F)c(Cl)nc1Cl`, for which the Potency result in experiment [1], in experiment [2], in experiment [4], in experiment [5], in [7] and in [8] was “inactive” throughout. For the same compound, the Potency result in [17], in [18], in [13], in experiment [14] and in [15] was “inactive” throughout. For the same compound, in experiment [3], the call was inactive.
`CC1=CC(=O)/C(=C(/C)O)C(=O)O1`: the Potency entry in experiment [1], in experiment [2], in experiment [4], in experiment [5], in [6] and in experiment [7] was “inactive” each time. In addition, the Potency result in [8], in [9], in experiment [10], in experiment [17], in [18] and in [13] was “inactive” each time. In addition, the Potency result in [14], in experiment [15] and in experiment [16] was “inactive” in each case. In addition, the outcome in experiment [3] was inactive. Further, the max response in experiment [11] is 16.6%.
In the case of `CCCCCC(CO)CCC` (centres undefined), the Potency entry in experiment [1], in experiment [2], in experiment [4], in [19], in experiment [5] and in [6] was “inactive” each time. The Potency result in [7], in experiment [8], in experiment [9], in experiment [10], in experiment [17] and in [12] was “inactive” each time. In addition, the Potency result in [18], in experiment [13], in experiment [14] and in experiment [15] was “inactive” throughout. In addition, the activity change, positive = activation in [20] was 2.67%. In experiment [11], the max response is 1.02%.
Regarding `COc1ccc(OC)c(OC)c1`, the Potency entry in experiment [1], in experiment [2], in [4], in [5], in [7] and in [8] was “inactive” throughout. For the same compound, the Potency result in experiment [9], in experiment [10], in experiment [17], in [12], in [18] and in experiment [13] was “inactive” throughout. Also, the Potency result in [14], in experiment [15] and in experiment [16] was “inactive” throughout. In addition, in experiment [3], the call was inactive. The max response in experiment [11] was 15.8%.
As to `O=C(O)c1cn(C2CC2)c2cc(Cl)c(F)cc2c1=O`, the Potency result in experiment [1], in experiment [2], in [4], in [5], in experiment [8] and in [17] was “inactive” throughout. For the same compound, the Potency entry in experiment [18], in [13], in experiment [14] and in experiment [15] was “inactive” throughout. Also, the compound was called inactive in experiment [3].
For `O=C(O)/C=C/c1cnc[nH]1`, the Potency entry in [1], in experiment [2], in experiment [4], in experiment [5], in experiment [6] and in experiment [7] was “inactive” each time. Moreover, the Potency result in [9], in experiment [10], in experiment [17], in experiment [12], in experiment [18] and in experiment [13] was “inactive” in each case. Also, the Potency result in experiment [14], in [15] and in [16] was “inactive” throughout. Also, in experiment [3], the compound was classed as inactive. The max response in experiment [11] is -5.16%.
Consider `CC(C)(C)c1cc(CO)cc(C(C)(C)C)c1O`, for which the Potency entry in experiment [1], in experiment [2], in experiment [5], in [7], in experiment [9] and in experiment [18] was “inactive” each time. Further, the Potency entry in experiment [13], in experiment [14] and in experiment [15] was “inactive” in each case. Moreover, the result in experiment [3] was inactive. For the same compound, in experiment [20], the activity change, positive = activation is -33.2%.
